Rows were chosen to be rich in hits. Some 3.7% of all compounds tested hit in one or more screens of this group.
TCR act – T cell receptor activation; primary human leukocytes, anti-CD3, IL-2 HTRF, 48 h; Potency, µM (highest dose often 9.22 µM), usual class: activators; 330,000 tested, under 10 active; AID 504894
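Primary human leukocytes incubated 48 hr with anti-CD3 beads plus compound, without co-stimulation. Secreted IL-2 measured by HTRF (europium cryptate/d2 anti-IL-2 pair, 320 nm excitation, 665 nm emission).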
PI5P4K alpha inh – blocks human PI5P4K alpha kinase activity. P48426. PI5P4Kalpha enzyme, ADP-Glo luminescence, 60 min; hits give low values. max response, %. 330,000 compounds, 1.2% hits; active means max response of -50% or lower; inconclusive means between -30% and -50%; inactive means -30% or higher; further: value at the top dose of about 77 µM
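ADP-Glo luminescence end-point after a 60 min room-temperature kinase reaction. PI5P4Kalpha and substrate in HEPES pH 7.4 buffer with EGTA, 0.1% CHAPS and 5% DMSO; ATP at 5 microM final.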
PLK1 PBD block – inhibitors of human PLK1 polo-box domain binding; Plk1 PBD binding of FITC phosphopeptide, fluorescence polarization; 360,000 compounds, 2.8% hits; Potency, µM, most hits filed as inhibitors; further: series mostly up to about 57 µM; nearly all actives have a fitted effect of over 65% in size
WRN inhibitor – blocks human WRN helicase. Q14191. WRN helicase unwinding, fluorescent forked duplex, kinetic. Potency, µM (highest dose often 114 µM), hits mostly inhibitors. 360,000 compounds, 0.46% hits. AID 651768; further: nearly all actives have a fitted effect of over 55% in size
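Screening of the MLSMR collection measured strand separation of a quenched forked DNA duplex (100 nM) by 20 nM WRN with 2 mM ATP, all final. Compounds were preincubated with enzyme 15 min at room temperature.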
VDR inhibitor – inhibitors of human vitamin D receptor; VDR-SRC2-3 peptide fluorescence polarization, 2 h; Potency, µM, hits mostly inhibitors; 400,000 compounds, 0.93% hits; AID 504847
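Signal is fluorescence polarization, reporting how far test compounds block the interaction of VDR with the SRC2-3 coregulator peptide after a 2 h room-temperature incubation.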
FEN1 inhibitor – inhibitors of human flap endonuclease 1; P39748; 390,000 compounds, 0.35% hits; Potency, µM (titrated, usually from 114 µM), hits mostly inhibitors; Recombinant FEN1 flap cleavage, fluorescence, 15 min; AID 588795; further: nearly all actives have a fitted effect of over 65% in size
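In this screen, 50 nM flap DNA substrate was added to 10 nM FEN1 pretreated with compound for 15 min at room temperature; cleavage was followed with reads at 0 and 15 min, and Hill fitting gave concentration–response parameters.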
A number is an active result; n = inactive; u = inconclusive; x = no result given; [ ] = dose if it differs, or a comment. Unless noted, the call rests on the fitted dose curve; in most records, active means well fitted curve in the direction sought with a large enough effect; inconclusive means small, poorly fitted or top-dose-only effect, or another doubt; inactive means no such curve, though single readings can be large; an effect the other way counts as inactive or inconclusive.

SMILES	TCR act	PI5P4K alpha inh	PLK1 PBD block	WRN inhibitor	VDR inhibitor	FEN1 inhibitor
COc1ccc2cc[nH]c2c1	n	n	21.2µM	n	u	n
CC(=O)Nc1ccc(SCC(=O)Nc2ccc3c(c2)OCCO3)cc1	n	n	12µM	n	u	n
CS(=O)(=O)NCCn1ccc2ccccc21	n	n	30µM	n	n	n
O=[N+]([O-])c1cccc(/C=N/Nc2ccccn2)c1	n	n	n	n	n	n
CC(=O)/C(C#N)=C1\NC(=O)C(Cc2cc(Cl)ccc2Cl)S1 (configuration not stated)	n	-53.3	n	n	n	n
CCOc1ccccc1NC(=O)c1cc2ccccc2oc1=O	x	n	n	n	n	n
COc1ccc(N=CC2=C(O)CC(c3ccccc3)CC2=O)c(OC)c1 (configuration not stated)	n	n	21µM	n	u	u
Cc1ccc(/C=C/C(=O)Nc2sc(C)c(C)c2C(=O)OC(C)C)o1	n	n	n	n	n	n
C=C1NN(CC#N)C(=O)N1c1ccc(OCc2ccccc2)cc1	x	x	x	x	x	n
COc1ccc(OC)c(NC(=O)CSc2nnc(C3CCCCC3)o2)c1	n	n	23.8µM	n	n	n
Clc1ccc(Cl)c(-c2nn3c(Cn4cnc5ccccc54)nnc3s2)c1	n	x	n	n	n	n
Cc1cccc(NC(=O)c2ccccc2Br)n1	n	n	26.7µM	n	n	n
C=CCc1cccc2cc(C(=O)O)c(=O)oc12	n	n	n	n	n	n
Nc1c(C(=O)NCCc2ccccc2)nnn1CC(=O)Nc1ccc(Cl)cc1	x	x	x	x	n	n
O=C(Nc1ccc(N2CCCC2)cc1)c1cccc(-c2cc3ccccc3oc2=O)c1	n	u	2.7µM	n	u	n
COc1ccc(CCn2c(-n3nc(C)cc3C)nc3c2c(=O)[nH]c(=O)n3C)cc1	n	u	2.99µM	79.4µM	n	n
Oc1ccc(CNc2ccccc2)c2cccnc12	n	-55	7.5µM	n	u	n
Cc1ccc(-c2[nH][nH]c(=O)c(=O)c2N=Nc2ccccc2)cc1	n	n	29.9µM	n	n	n
O=C(C[n+]1csc2ccccc21)c1ccc(I)cc1	x	x	x	x	x	n
CCn1c2ccccc2c2cc(/C=C3\C=Cc4ccccc43)ccc21	x	x	x	x	x	n
CC(=O)Oc1ccc2c(c1)O/C(=C\c1ccncc1)C2=O	n	-53	u	n	n	n
Cc1cc(C(=O)N/N=C2\CC(=O)c3ccccc32)c(C)n1-c1ccc(F)cc1	n	-64	n	n	n	n
CCCCCOC(=O)c1[nH]c2c(c1C)C(=O)C(C(=O)OC)C(C)C2 (configuration not stated)	n	u	3µM	u	u	n
c1ccc(-c2nn3c(Cn4nnc5ccccc54)nnc3s2)cc1	x	x	13µM	n	n	n
CCCCCOC(=O)CSc1nc2c(c(=O)[nH]c(=O)n2C)n1CCc1ccccc1	n	n	21.2µM	n	u	n
SMILES	TCR act	PI5P4K alpha inh	PLK1 PBD block	WRN inhibitor	VDR inhibitor	FEN1 inhibitor
O=C(C[n+]1cccc2cc(Cl)ccc21)c1ccc2c(c1)CCCC2	x	x	x	x	x	n
COC(=O)C1=C(C)N(CCCC(=O)O)C(=O)NC1c1ccc2c(c1)OCO2 (configuration not stated)	n	-62	n	n	n	n
COc1ccc(Cc2nn3c(Cn4nnc5ccccc54)nnc3s2)cc1	n	u	21µM	n	u	n
CN(Cc1ccco1)c1ccnc(-c2cccnc2)n1	x	x	x	x	44.7µM	x
O=C(Nc1cc(C(F)(F)F)cc(C(F)(F)F)c1)c1cc(Cl)ccc1O	x	x	x	x	n	x
CCN(CC)C(=O)Oc1ccc2c(c1)O/C(=C\c1ccco1)C2=O	n	n	n	n	n	n
CC(=O)N1c2ccc(S(=O)(=O)Nc3ccc(Cl)cc3C)cc2CC1C (configuration not stated)	x	x	x	x	n	n
CC(C)(C)C(=O)[C@@H]1[C@@H]2C(=O)N(c3ccc4c(c3)OCCO4)C(=O)[C@@H]2C2c3ccccc3C=CN21 (some centres not stated)	n	n	10.6µM	n	n	n
Cc1ccc(-n2cnc3cc(C(=O)NC4CCCCCC4)ccc32)cc1Cl	x	x	x	x	n	n
CC1CCCN(CCC(=O)c2ccccc2)C1 (configuration not stated)	n	n	13µM	n	n	n
O=C(CS)Nc1ccc2ccccc2c1	n	n	n	n	79µM	n
CC(C)CSC1=NSC2=NC(=O)/C(=C\c3cccs3)C(=N)N12	n	u	u	n	n	n
CCCC(=O)Nc1sc2c(c1C(=O)OCC)CC(C)(C)OC2	n	n	n	n	n	n
c1ccc(N2CCN(c3nc(-c4ccccn4)nc4ccccc34)CC2)cc1	n	u	11µM	n	n	n
COCc1cccc(C2=CC(=O)C[C@H](c3ccc(F)cc3)C2)c1	n	n	30µM	n	u	n
O=C(N/N=C/c1cccnc1)c1[nH]ncc1Br	n	n	n	n	n	n
COc1ccccc1N(CC(=O)NC(C)(C)C)S(=O)(=O)c1cccs1	n	n	26.7µM	n	u	n

Screening data deposited in PubChem by National Center for Advancing Translational Sciences (NCATS).
